The values that follow come from PubChem BioAssay (NCI).

Test systems include RPMI-8226 leukemia; OVCAR-8 ovarian; OVCAR-5 ovarian; OVCAR-4 ovarian; SK-OV-3 ovarian; IGROV1 ovarian; OVCAR-3 ovarian; HS 578T breast; NCI/ADR-RES ovarian; T-47D breast.
Holding throughout (assay): NCI-60 one-dose screen, 48 h (100 = growth as untreated, 0 = no growth, -100 = all killed)
Common to all, as to details: 10 µM unless noted

Molecules are shown by their SMILES. Compounds without any hit were thinned out: in the full panel of roughly 83,000, 20% have a hit.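 Negative percent growth values reflect cell death: -40 means 40% of the cells present at the start died, and -100 means all died.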 A number with no mark means an inactive call. Calls of active or inactive are those of the source. The calls were made as follows: active = growth percent below 10; inactive = the rest.

Consider `CC1CCN(CCCCCOc2ccc3oc4cc(Cl)ccc4c(=O)c3c2)CC1`, for which the growth in the test with RPMI-8226 leukemia was 50.4%; in the test on OVCAR-8 ovarian, 73.6%; in the test with OVCAR-5 ovarian, 64.8%; in the test on OVCAR-4 ovarian, 75.2%; in the test on SK-OV-3 ovarian, 96.5%; in the test on IGROV1 ovarian, 51.8%. Further, the growth was 73.3% in the test with OVCAR-3 ovarian, 84.8% in the test with HS 578T breast, 70.8% with NCI/ADR-RES ovarian and 64.6% in the test on T-47D breast.

Consider `O=C(O)c1cc(N=Nc2ccc(-c3ccc(N=Nc4c(S(=O)(=O)O)cc5ccc(Nc6ccccc6)cc5c4O)cc3)cc2)ccc1O`, for which the growth in the test on RPMI-8226 leukemia was 104%; with OVCAR-8 ovarian it was 107%; in the test on OVCAR-5 ovarian, 109%; with OVCAR-4 ovarian, 102%; with SK-OV-3 ovarian it was 98.4%; in the test with IGROV1 ovarian, 100%. The growth was 103% in the test with OVCAR-3 ovarian, 106% with HS 578T breast, 104% in the test with NCI/ADR-RES ovarian and 89.1% in the test with T-47D breast.

Consider `CCCCCCC/C=C/[C@H]1O[C@]23C(=O)C[C@@]4(C[C@@H](OC5OC(CO)C(O)C(O)C5O)C[C@@H]4[C@H]2C=C1C)OC3=O` (stereo not given in full), for which the growth is -1.42% (active) in the test with RPMI-8226 leukemia; 14.5% with OVCAR-8 ovarian; 27.7% in the test on OVCAR-5 ovarian; 29.6% in the test on OVCAR-4 ovarian; 71.9% with SK-OV-3 ovarian; 15.9% in the test on IGROV1 ovarian. Also, the growth is 9.92% (active) in the test with OVCAR-3 ovarian, 61.7% in the test with HS 578T breast, -5.53% (active) in the test on NCI/ADR-RES ovarian and 25.2% with T-47D breast.

`CO[C@@]12C=C[C@@]34CCC(=O)N3c3ccccc3[C@@H](O1)C4C2`: the growth in the test with RPMI-8226 leukemia is 94.6%; with OVCAR-8 ovarian, 97.7%; with OVCAR-5 ovarian, 101%; with OVCAR-4 ovarian it was 109%; with SK-OV-3 ovarian, 107%; in the test with IGROV1 ovarian, 99.1%. Also, the growth in the test on OVCAR-3 ovarian is 108%; with HS 578T breast it was 95.3%; in the test on NCI/ADR-RES ovarian, 97.7%; in the test on T-47D breast, 96.2%.

In the case of `c1ccc(Sc2ncccn2)nc1`, the growth in the test on RPMI-8226 leukemia was 65.6%; with OVCAR-8 ovarian it was 100%; in the test on OVCAR-5 ovarian, 101%; with OVCAR-4 ovarian it was 98.1%; in the test with SK-OV-3 ovarian, 99.4%; with IGROV1 ovarian it was 108%. The growth in the test on OVCAR-3 ovarian was 102%; in the test with HS 578T breast, 94%; in the test on NCI/ADR-RES ovarian, 96.4%; in the test with T-47D breast it was 99.4%.

On to `CN(CCC#N)C(=O)Nc1ccccc1`, for which the growth in the test with RPMI-8226 leukemia is 107%; in the test with OVCAR-8 ovarian, 102%; in the test on OVCAR-5 ovarian, 111%; with OVCAR-4 ovarian, 104%; in the test on SK-OV-3 ovarian, 100%; in the test on IGROV1 ovarian, 106%. The growth with OVCAR-3 ovarian is 108%; in the test with HS 578T breast, 105%; in the test with NCI/ADR-RES ovarian, 102%; in the test with T-47D breast, 97.2%.

On to `O=C1CC23OC4ON=C(Br)C4C2C(O)c2ccccc2N13` (stereo not given), for which the growth in the test with RPMI-8226 leukemia was 100%; with OVCAR-8 ovarian, 104%; with OVCAR-5 ovarian, 114%; in the test with OVCAR-4 ovarian, 120%; in the test on SK-OV-3 ovarian, 93.5%; with IGROV1 ovarian, 88.8%. Further, the growth was 96.3% in the test with OVCAR-3 ovarian, 98.4% in the test on HS 578T breast, 94.5% with NCI/ADR-RES ovarian and 100% with T-47D breast.

For `Nc1ccc(C2=NN(C(=O)c3cc(-c4ccc(Cl)cc4)nc4ccccc34)C(c3ccccc3)C2)cc1` (stereo not given), the growth in the test with RPMI-8226 leukemia is 8.12% (active); in the test with OVCAR-8 ovarian it was 37.5%; in the test with OVCAR-5 ovarian, 73.4%; in the test on OVCAR-4 ovarian, 63.1%; with SK-OV-3 ovarian, 24.6%; in the test with IGROV1 ovarian it was 50.9%. For the same compound, the growth is 3.55% (active) with OVCAR-3 ovarian, 29.4% in the test on HS 578T breast, 12.7% in the test with NCI/ADR-RES ovarian and 30.8% in the test with T-47D breast.

Turning to `Nc1ccc(C2=NN(C(=O)c3cc(-c4ccc(Cl)cc4)nc4ccccc34)C(c3ccc(Cl)cc3)C2)cc1` (stereo not given), the growth is 10.4% in the test with RPMI-8226 leukemia; 32.1% in the test with OVCAR-8 ovarian; 81.3% with OVCAR-5 ovarian; 72.4% with OVCAR-4 ovarian; 31.7% in the test with SK-OV-3 ovarian; 49.2% in the test with IGROV1 ovarian. Further, the growth is 8.07% (active) in the test with OVCAR-3 ovarian, 41.8% in the test with HS 578T breast, 12.4% in the test with NCI/ADR-RES ovarian and 38% in the test with T-47D breast.

For `Nc1c(C(=O)Nc2cccc3ccccc23)sc2nc3c(cc12)CCCCCC3`, the growth with RPMI-8226 leukemia was 30.4%; in the test with OVCAR-8 ovarian, 19.8%; in the test on OVCAR-5 ovarian it was 49.3%; in the test on OVCAR-4 ovarian it was 59%; in the test on SK-OV-3 ovarian it was 25.7%; with IGROV1 ovarian it was 44.8%. In addition, the growth in the test with OVCAR-3 ovarian was -36.8% (active); in the test on HS 578T breast it was 28.6%; with NCI/ADR-RES ovarian, 20.6%; in the test on T-47D breast, 36.5%.

`Nc1c(C(=O)Nc2ccccn2)sc2nc3c(cc12)CCCC3`: the growth was 55.9% in the test with RPMI-8226 leukemia; 65% with OVCAR-8 ovarian; 77.6% in the test with OVCAR-5 ovarian; 74.9% in the test with OVCAR-4 ovarian; 42.4% in the test with SK-OV-3 ovarian; 55.2% with IGROV1 ovarian. For the same compound, the growth in the test with OVCAR-3 ovarian was 23.9%; with HS 578T breast, 39.7%; with NCI/ADR-RES ovarian, 28.2%; with T-47D breast, 43%.
